The values below come from PubChem BioAssay AID1347120 (National Center for Advancing Translational Sciences (NCATS), 2019).

About 930 (0.24%) of roughly 390,000 compounds were called active. Not shown: some 5% with an inconclusive outcome. Many of the other results were omitted from the sample, so actives are more common in it than they were. Unmarked numbers belong to inactive results. Calls follow the shape of the dose curve; as a rule, active = well fitted activation curve with a large enough effect; inconclusive = small, poorly fitted or top-dose-only effect; inactive = no such curve, though single readings can be large or run the other way.
Potency is read from the fitted curve at half-maximal effect.

The nature of the experiment: qHTS for Suppressors of FUS Proteinopathy: Primary screen using FUS-linked yeast assay. Also: nearly all actives have a fitted effect of over 55% in size.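 As to growth rescue (activation): plate controls were DMSO vehicle for no effect and reference control for full effect.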 As to conditions: S. cerevisiae FUS-expressing, OD600, 24 h; Potency: growth rescue; series mostly up to 76.6 µM; growth rescue (activation): at the top concentration. The text has this: Several widespread neurodegenerative diseases, including Alzheimer disease, Huntington disease, Frontotemporal Lobar Degeneration (FTLD) and Amyotrophic Lateral Sclerosis (ALS), share a common pathological feature, namely accumulation of specific protein aggregates in diseased tissue. These diseases which is associated with protein misfolding (proteinopathies) have become increasingly problematic as the population ages and life expectancies are extended. Most proteinopathies are currently incurable, a situation confounded by the fact that the basis of neurodegeneration is generally poorly understood. There exists urgent and significant need to find therapeutics that can inhibit the toxicity associated with protein aggregation. A novel approach to understand the underlying mechanisms of neurodegenerative diseases has recently emerged in which the disease conditions are modeled in the yeast (Saccharomyces cerevisiae), a tractable eukaryotic organism with conserved protein quality control mechanisms. Yeast offers quick and reliable genetic manipulations and can be easily tailored to high-throughput screening (HTS).
For this project, a yeast model of the FUS proteinopathies (a spectrum of neurodegenerative diseases that include ALS and a subtype of FTLD) was generated and employed. The cytoplasmic accumulation of the DNA/RNA-binding protein FUS (also known as TLS) is causative to both familial and sporadic forms of ALS and FTLD. This yeast model recapitulates neuronal pathology by showing severe cytotoxicity associated with cytoplasmic accumulation of FUS aggregates and a specific interaction between FUS and TDP-43, another ALS-associated protein. […] Specifically, the cellular accumulation of misfolded FUS that disrupts RNA homeostasis in both yeast and higher eukaryotes. This model was validated to be suitable for quantitative HTS (qHTS) use for finding genetic or chemical factors that restore growth. […] Identified compounds that inhibits FUS-yeast toxicity is flagged, re-acquired, and validated for further investigation and optimization.
NIH Chemical Genomics Center [NCGC]
NIH Molecular Libraries Probe Production Centers Network [MLPCN]
Assay Submitter (PI): Frank Shewmaker PhD, Uniformed Services University of the Health Sciences
Compound CP55940 was used as the positive control. Column 1 was treated with CP55940 titration from 92uM (final concentration, 1:2 dilution), while Column 2 was treated with top dose 92uM. Columns 3 and 4 were treated with DMSO only as negative control to assess background and noise signal.
Four hundred fifty microliter of cultured yeast (in 20mL rich medium) provided by Dr. Shewmaker lab was incubated at 30C at 99% humidity for 3hr. The culture was then spun down at 4000rpm for 5min and the cell pellet was resuspended in 2mL of Sdmin Media + ALU(330) + 2.5% Raffinose. One hundred microliter of the suspension was added to 900uL of water and OD of the solution was obtained. Twenty mL of responding medium (provided by Shewmaker lab) + 2.5% raffinose was added to ensure cell density of 0.1; the solution was incubated overnight. Working cell solution (FUS-yeast in Sdmi + Sdmi + 1X ALU + 2% galactose media) was prepared (final OD at 0.005) and 3uL was dispensed in a 1536-well Aurora high based clear bottom assay plates. Controls and library compounds (at various final concentrations from 40uM to 0.32uM) were added using a 1536-well pin array using the Kalypsys pin-tool. The plates were then incubated for 24hrs in a cell-culture incubator (30C; 99% humidity). Absorbance at 600nm was then read using the PerkinElmer ViewLux plate reader.
(In general: qHTS replaces the single test concentration by a dilution series.)
Regarding `COC(=O)[C@]12C[C@H](CC(=O)NCCc3ccccc3OC)C(=O)N(Cc3ccco3)C1=C[C@H](C(C)C)O[C@@H]2C1CC1`, the “growth rescue (activation)” value is 40.9%.

As to `Cc1ccc(Cl)cc1NC(=O)CCC(=O)N1CC(C)Sc2ccccc21` (stereo not given), the “growth rescue (activation)” value is 43.6%.

Take `CN(Cc1ccccc1)C(=O)CCS(=O)(=O)c1cc(Br)cc2c1N(C(=O)C1CC1)CC2`: the “growth rescue (activation)” value is 43.2%.

On to `C#CCOCCOCCOCCNc1nc(N2CCN(C(=O)CCCCCCCCCCNC(=O)[C@H](CCCCN)n3cc(C)nn3)CC2)nc(N2CCN(C(=O)CCCCCCCCCCNC(=O)[C@H](CO)n3cc(CCCSC)nn3)CC2)n1`, for which the Potency was 11.2 µM (active).

For the molecule `CCOc1ccc(NC(=O)c2c(NC(=O)Cc3ccccc3)sc3c2CCCCC3)cc1`, the “growth rescue (activation)” value is 18.3%.

Regarding `O=C(CN1CCOCC1)Nc1ccccc1`, the Potency was 25.1 µM (active).

As to `COc1cccc(OCCn2c(-c3ccc(Br)cc3)nc3ccccc3c2=O)c1`, the “growth rescue (activation)” value is -5.51%.

Take `CC1C(=O)Nc2ccc(S(=O)(=O)N3CCN(c4ccccc4F)CC3)cc2NC1=O` (stereo not given): the “growth rescue (activation)” value is -20%.

For the molecule `Cc1ccc(CNC(=O)CSC2=Nc3ccccc3C3=NC(C)C(=O)N23)cc1` (stereo not given), the “growth rescue (activation)” value is 17.6%.

As to `COc1ccc(C2C(=O)N(C3CCCCCC3)CC(=O)N2CCc2ccc(Cl)cc2)cc1OC` (stereo not given), the “growth rescue (activation)” value is 21.5%.

`Cc1ccc(CN2C(=O)SC(Nc3ccccc3)C2=O)cc1` (stereo not given): the “growth rescue (activation)” value was -7.07%.

With `Cc1oc2ccc(O)c(CN3CCCCC3)c2c1C(=O)Nc1cccc(C(F)(F)F)c1`, the “growth rescue (activation)” value was 24.9%.

For `CCOC(=O)N1CCN(S(=O)(=O)c2cc(Br)cc3c2N(C(=O)C2CC2)CC3)CC1`, the “growth rescue (activation)” value is 1.43%.

For `CC(C)(C)c1ccc(C(=O)Nc2ccc3c(c2)CCCN3C(=O)c2cccs2)cc1`, the “growth rescue (activation)” value is 41.4%.

For `Cc1c(C(=O)N2CCCC2)oc2c1-c1nn(CC(=O)NCc3ccc(OC(C)C)cc3)cc1CC2`, the “growth rescue (activation)” value was 31.1%.

On to `Cc1cccc(NC(=O)CSc2nnc(CNC(=O)c3cccc(C)c3)n2-c2ccccc2)c1`, for which the “growth rescue (activation)” value is 8.61%.

`CC(C)(C)c1ccc(S(=O)(=O)Nc2ccc(O)c(Sc3nc4ccccc4s3)c2)cc1`: the “growth rescue (activation)” value is 9.07%.

Consider `CCN(C(=O)COC(=O)CCOc1cccc(C)c1)c1c(N)n(Cc2ccccc2)c(=O)[nH]c1=O`, for which the “growth rescue (activation)” value was 8.57%.

Take `COc1ccc(C2=NN(C(=O)CSc3nc(=O)n4ccc(C)cc4n3)C(c3ccc(C)cc3)C2)cc1` (stereo not given): the “growth rescue (activation)” value was -24.8%.

Take `CCN(Cc1ccccc1)S(=O)(=O)c1ccc2c(c1)CCCN2C(C)=O`: the “growth rescue (activation)” value was 17.6%.

Regarding `COC(=O)c1cc2occc2n1Cc1nc(-c2ccc(C)cc2)oc1C`, the “growth rescue (activation)” value was 17.4%.

Regarding `Cc1ccc(NC(=O)C(c2ccccc2)N2CCN(C(=O)c3ccco3)CC2)cc1` (stereo not given), the “growth rescue (activation)” value was 31.1%.

For the molecule `CCN(CC(=O)Nc1ccc(Cl)c(S(=O)(=O)N(C)C)c1)Cc1nc2ccccc2c(=O)[nH]1`, the Potency was 31.6 µM (active).

Turning to `Cc1ccccc1C(=O)Nc1nnc(S(=O)(=O)N(C)c2ccc(Cl)cc2)s1`, the “growth rescue (activation)” value was -9.93%.

For the molecule `COc1ccc(S(=O)(=O)N(C)C[C@H]2Oc3c(NC(=O)Nc4ccc5c(c4)OCO5)cccc3C(=O)N([C@H](C)CO)C[C@@H]2C)cc1`, the Potency is 25.1 µM (active).

In the case of `CCN1C(=O)[C@H]2[C@@H](c3ccc(SC4CCCCC4)c(OC)c3)N[C@@](Cc3ccccc3)(C(=O)OC)[C@H]2C1=O`, the “growth rescue (activation)” value is 26.7%.

As to `O=C(COc1ccccc1Cl)Nc1ccc2nc(SCC(=O)N3CCCC3)sc2c1`, the “growth rescue (activation)” value is 12.6%.

Turning to `CCN(CC)c1nn2c(=O)c(C(=O)NCCc3ccccc3)cnc2s1`, the “growth rescue (activation)” value is 17.5%.

In the case of `Cc1nn(C(C)C(=O)Nc2ccc(C(C)C)cc2)c(=O)c2c1sc1ccccc12` (stereo not given), the “growth rescue (activation)” value is -11.1%.

As to `CCC1CCCCN1C(=O)Cn1c(=O)n(CCCCCC(=O)NCc2ccccc2)c(=O)c2sccc21` (stereo not given), the “growth rescue (activation)” value is 6.98%.

Consider `O=C(CN1CCOCC1)Nc1c2c(nc3c1CCC3)CCC2`, for which the “growth rescue (activation)” value was -15.7%.

`CCOCCCn1c(SCC(=O)Nc2ccc(CC)cc2)nc2ccccc2c1=O`: the “growth rescue (activation)” value was 4.6%.

`Cc1ccc(NC(=O)c2cc(S(=O)(=O)NCCC3=CCCCC3)ccc2F)cc1C`: the “growth rescue (activation)” value was 15.8%.

Regarding `CC(C)c1ccc(NC(=O)c2ccc3c(O)c(S(=O)(=O)c4ccccc4)c(=O)[nH]c3c2)cc1`, the “growth rescue (activation)” value was -2.38%.

With `COc1cccc(CNC(=O)CSc2c3c(nc4cc(Cl)ccc24)CCCC3)c1`, the “growth rescue (activation)” value is -8.26%.

Regarding `Cc1ccc(NC(=O)CSc2nc3ccccc3c3nc(CCn4cncc4C)nn23)cc1F`, the “growth rescue (activation)” value was 20.8%.

With `Cc1c(NC(=O)Cc2ccccc2)cccc1-c1nc2cccnc2s1`, the “growth rescue (activation)” value is 24%.

For the molecule `CCOc1ccc(C(=O)Nc2ccc3nc4c(c(Nc5ccccc5OC)c3c2)CCCC4)cc1`, the “growth rescue (activation)” value is 36.6%.

In the case of `Cc1cccc(-n2ncc(C(=O)N3CCc4ccccc4C3)c2C2CCN(C(=O)OC(C)(C)C)CC2)c1`, the “growth rescue (activation)” value was -8.68%.

On to `CCOc1ccc(Nc2c(S(=O)(=O)c3ccccc3)cnc3ccccc23)cc1`, for which the “growth rescue (activation)” value is 43.5%.

Turning to `O=C1N[C@@H](c2ccccc2)COC(=O)[C@H](Cc2ccc(F)cc2)C/C=C\C[C@@H]1CC(=O)N(CCO)Cc1ccccc1`, the Potency is 22.4 µM (active).

As for `C#CCOCCOCCOCCNc1nc(N2CCN(C(=O)CCCCCCCCCCNC(=O)[C@H]([C@@H](C)CC)n3cc(CCCCN=C(N)N)nn3)CC2)nc(N2CCN(C(=O)CCCCCCCCCCNC(=O)[C@H](CO)n3cc(CCCSC)nn3)CC2)n1`, the Potency was 3.16 µM (active).

Regarding `O=C(CSc1nccn1-c1ccc(F)cc1)Nc1cccc2ccccc12`, the “growth rescue (activation)” value is 12.2%.

As for `O=C(CCS(=O)(=O)c1cc(Br)cc2c1N(C(=O)C1CC1)CC2)Nc1ccc(Br)cc1F`, the “growth rescue (activation)” value was -0.121%.

Consider `CC1CCC(N2CC(=O)N(CCC3=CCCCC3)C(c3ccc(F)cc3)C2=O)CC1` (stereo not given), for which the “growth rescue (activation)” value was 20.9%.
